# DT40 TDP1 no CPT = qHTS for Inhibitors of human tyrosyl-DNA phosphodiesterase 1 (TDP1): qHTS in cells in absence of CPT; DT40 Tdp1-/- hTDP1 cells, no CPT, ATP luminescence, 48 h; Potency, µM (highest dose often 46.2 µM), inactives show at the top dose activity change, negative = growth inhibition, usual class: inhibitors; 15% of 420,000 active; AID 686978, 2013; further: nearly all actives have a fitted effect of over 55% in size
#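 Growth of hTDP1-complemented DT40 Tdp1-knockout cells is measured by ATP luminescence after at least 48 hr compound exposure at 37 °C, with DMSO substituting for the 20 nM CPT used in the parallel screen.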
# RORg inh = qHTS for inhibitors of ROR gamma transcriptional activity. Nuclear receptor ROR-gamma (Mus musculus), P51450. Drosophila S2 Gal4-RORgamma UAS-luciferase reporter, 20 h. Potency, µM (titrated, usually from 53.6 µM), for inactives: top-dose activity change, negative = inhibition, usual class: inhibitors. 5.4% of 310,000 active. AID 2551, 2010; further: nearly all actives have a fitted effect of over 60% in size
#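 Compounds are pin-transferred onto Drosophila Schneider cells expressing a copper-inducible Gal4–ROR gamma transactivation domain fusion. After 1 hr, copper sulfate is added to 700 uM final; luciferase is read 20 hr later.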
# VP16 counter = VP16 counterscreen qHTS for inhibitors of ROR gamma transcriptional activity; Drosophila S2 Gal4-VP16 UAS-luciferase, luminescence, 20 h; AID 2546, 2010; 3.5% of 310,000 active; Potency, µM (top dose mostly 53.6 µM), inactives show at the highest dose activity, negative = inhibition, actives largely listed as inhibitors;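 further: Gal4-VP16 expression switched on by copper sulfate through the metallothionein promoter; nearly all actives have a fitted effect of over 50% in size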
# TDP1 inh = qHTS Assay for Inhibitors of Tyrosyl-DNA Phosphodiesterase (TDP1). Tyrosyl-DNA phosphodiesterase 1 (Homo sapiens), Q9NUW8. recombinant TDP1, AlphaScreen DNA substrate cleavage. Potency, µM (titrated, usually from 130 µM), without a hit: top-dose activity change, negative = inhibition, usual class: inhibitors. 0.28% of 350,000 active; further: nearly all actives have a fitted effect of over 40% in size
# Target sequence (Q9NUW8 whole entry, looked up): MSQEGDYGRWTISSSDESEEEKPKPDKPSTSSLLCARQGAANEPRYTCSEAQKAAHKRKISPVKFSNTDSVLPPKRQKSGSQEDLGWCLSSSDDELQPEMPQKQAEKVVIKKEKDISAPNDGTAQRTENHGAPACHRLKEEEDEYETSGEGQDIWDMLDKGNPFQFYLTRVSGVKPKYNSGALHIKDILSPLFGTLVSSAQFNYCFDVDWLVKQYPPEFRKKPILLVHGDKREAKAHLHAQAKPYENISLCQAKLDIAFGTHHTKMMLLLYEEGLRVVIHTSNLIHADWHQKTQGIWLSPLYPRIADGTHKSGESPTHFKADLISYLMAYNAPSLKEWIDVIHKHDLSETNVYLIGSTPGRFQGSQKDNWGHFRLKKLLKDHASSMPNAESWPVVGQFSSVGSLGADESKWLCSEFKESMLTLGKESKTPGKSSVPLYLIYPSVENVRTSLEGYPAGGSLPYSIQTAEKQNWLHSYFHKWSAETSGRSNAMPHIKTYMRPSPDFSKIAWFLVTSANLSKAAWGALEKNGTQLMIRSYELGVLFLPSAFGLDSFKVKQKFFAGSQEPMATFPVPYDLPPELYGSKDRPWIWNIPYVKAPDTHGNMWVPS
#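 Recombinant E. coli-expressed Tdp1 (1 nM) preincubated with compound 15 min at RT, then 5'-biotin/3'-phosphotyrosine-FITC DNA substrate (15 nM) added for 5 min. AlphaScreen beads (10 ug/ml) added, 10 min RT; tyrosine-FITC cleavage read as signal loss.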
# TDP1 cell CPT = qHTS for Inhibitors of human tyrosyl-DNA phosphodiesterase 1 (TDP1): qHTS in cells in presence of CPT | chicken DT40 Tdp1-/-;hTDP1 cells + 20 nM CPT, ATP luminescence, 48 h | Potency, µM (doses to about 46.2 µM), without a hit: top-dose activity change, negative = growth inhibition, actives largely listed as inhibitors | 12% of 420,000 active | AID 686979, 2013; further: nearly all actives have a fitted effect of over 55% in size
#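 Cell growth measured by CellTiter-Glo luminescence after a minimum 48 h, 37 C compound exposure with 20 nM CPT in Tdp1-knockout DT40 cells stably expressing hTDP1, seeded 400/well; qHTS titration format.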
# Numbers without * were called inactive; ? = inconclusive; . = no result given; [ ] = another dose, or the depositor's remark. Rows were chosen to be rich in hits. Some 19% of all compounds tested hit in one or more screens of this group. The call rests on the fitted dose curve; in most records, active means well fitted curve in the direction sought with a large enough effect; inconclusive means small, poorly fitted or top-dose-only effect, or another doubt; inactive means no such curve, though single readings can be large; an effect the other way counts as inactive or inconclusive. On the % scale 0 is the no-effect control and ±100 the full control effect; potency means the concentration at half of the fitted maximal effect.
SMILES,DT40 TDP1 no CPT,RORg inh,VP16 counter,TDP1 inh,TDP1 cell CPT
COc1ccc(CCn2c(=N)c(C(=O)NCC3CCCO3)cc3c(=O)n4cccc(C)c4nc32)cc1 (stereo not given),?,0%,-6%,6%,?
Cc1ccc(N2CC(C(=O)N3CCC(C(=O)NC(C)(C)C)CC3)CC2=O)cc1 (stereo not given),-18%,9%,4%,5%,-21%
Cc1cc(NC(=O)c2cnn3c(C(F)F)cc(-c4ccccc4)nc23)no1,9.2µM*,-12%[10 µM],?,4%,15µM*
COc1cccc(C(=O)N2c3cc(C)ccc3OCC2C(C)(C)C)c1 (stereo not given),?,-11%,-1%,.,-3%
COc1ccc(N2CCN(c3nc(-c4cccs4)nc4ccccc34)CC2)cc1,23µM*,0%,2%,5%,?
Cc1cc(C)c2oc(-c3ccc(C)c(NC(=S)NC(=O)c4cccs4)c3)nc2c1,?,2µM*,?,2%,?
O=C(Nc1ncccc1O)c1ccc2ccccc2c1,2%,19%,-18%,3%,-14%
O=c1c2ccccc2nc2oc3ccccc3n12,-22%,-29%,-8%,3%,-27%
CC1CCCC(NC(=O)C2CC(=O)N(Cc3ccccc3)C2)C1C (stereo not given),25%,-9%,8%,1%,-4%
CCCCSc1nnc([C@H](CC(C)C)NC(=O)OC(C)(C)C)o1,?,1%,5%,-3%,18µM*
CC(C)CNC(=O)CC(=O)N/N=C/c1cccs1,-12%,7%,1%,-3%,-20%
O=C1/C(=C/c2cccnc2)SC(=S)N1c1ccc(F)cc1,-14%,11µM*,-11%,3%,?
O=C(O)CC(NC(=O)C1CCCCC1)c1cc([N+](=O)[O-])ccc1Cl (stereo not given),4%,-21%,2%,1%,-2%
CCc1nc2c(OCc3ccc(F)c(F)c3)cccn2c1N(C)C(=O)c1ccc(OC)cc1,23µM*,.,.,.,16µM*
Cc1ccccc1C(=O)NC(C)c1nnc2n1CCN(Cc1ccc(F)cc1)CC2 (stereo not given),-1%,.,.,.,16%[9.04 µM]
O=C(O)CC12CC3CC(C1)CC(n1ncc(NCc4ccccc4)c(Cl)c1=O)(C3)C2,1%,10%,-3%,.,1%
Brc1ccc(OCc2cn3ccccc3n2)cc1,?,10µM*,-4%,0%,-8%
CC(C)c1ccc(N2C(=O)N(Cc3ccccc3Cl)c3ccccc3S2(=O)=O)cc1,18µM*,.,.,2%,?
Cc1ccc(S(=O)(=O)CC(O)COc2ccc(F)cc2Cl)cc1 (stereo not given),?,20%,-10%[10 µM],5%,13%
CCCNC(=O)C1(C)CCCN(C(=O)C2(c3ccc(Cl)cc3)CCCC2)C1 (stereo not given),21µM*,.,.,.,?
COc1cc(/C=C/c2nc3ccccc3c(=O)[nH]2)ccc1O,16µM*,.,.,.,?
Cc1ccc2c(c1)N(Cc1ccccc1)C(=O)C(C)S2 (stereo not given),-12%,.,.,.,-14%
COC(=O)/C(C#N)=C\c1c(OC)[nH]c2ccccc12,9.2µM*,41%,-7%,-1%,?
O=C(Nc1c(F)cc(F)cc1Br)c1ccco1,-3%,?,-29%,3%,11%
C=CCn1c(CCSCc2ccccc2)n[nH]c1=S,?,4µM*,?,8%,-19%
SMILES,DT40 TDP1 no CPT,RORg inh,VP16 counter,TDP1 inh,TDP1 cell CPT
CCOc1cc(/C=N/NC(=O)CN(CCc2ccccc2)S(=O)(=O)c2ccc(NC(C)=O)cc2)ccc1O,18µM*,?,2%,6%,?
CCCOc1cccc(-c2cc(C(=O)N/N=C/c3ccccn3)c3ccccc3n2)c1,9.2µM*,1µM*,1.3µM*,4%,12µM*
CCCCc1noc2c1/C(=N\O)CC(c1ccccc1)C2 (stereo not given),-24%,?,-2%[0.365 µM],3%,-25%
CCOC(=O)C1(CC2CCCCO2)CCN(Cc2cn[nH]c2-c2cccc(F)c2)CC1 (stereo not given),10µM*,14%,-17%,0%,16µM*
C(=N\N1CCN(Cc2ccccc2)CC1)/c1ccccc1,24%,28%,-5%,.,?
COCCN=C1NN=C(c2ccc(NC(C)=O)cc2)CS1,-20%,?,3%,5%,-2%
COc1ccc(/C=C/C2=CC(C)(C)NC(=S)N2)cc1OC,-10%,3.2µM*,-16%,8%,-27%
CCCn1c2ccccc2c2cnn(CC(=O)N3CCN(c4ccccc4F)CC3)c(=O)c21,?,.,.,4%,?
O=C(CN1CCN(S(=O)(=O)c2ccc(Cl)cc2)CC1)Nc1ccc2c(c1)OCO2,29µM*,30%,-8%,6%,?
CCCn1cc2c(c1-c1cccc(C)c1)c(=O)n(C)c(=O)n2C,?,-28%,-10%,-1%,?
COc1ccc(CCNC(=O)C(=O)NCC2CCCN2S(=O)(=O)c2ccccc2)cc1 (stereo not given),18µM*,.,.,1%,21µM*
Cc1ccc(OCc2ccc(C(=O)Nc3nc4ccccc4n3Cc3ccccc3)o2)c([N+](=O)[O-])c1,?,?,0.32µM*,10%,?
CCOc1ccccc1NC(=O)n1ncc2c(C)cccc21,-18%,-2%,-5%,.,-10%
O=C(COC(=O)c1ccco1)NC1CCCCC1,7%,-8%,16%,0%,-10%
COc1ccc(/C=C/c2nc(-c3ccccc3O)n[nH]2)cc1,-11%,?,-8%,-7%,-2%
Cn1nnnc1SCC(=O)Nc1ccc(N2CCOCC2)cc1,3%,12%,-11%,4%,-17%
C=CCn1c(SCc2c(F)cccc2Cl)nnc1-c1ccco1,16µM*,21%,9%,2%,21µM*
Cc1oc2cc3oc(=O)c(CCC(=O)NCCCN4CCOCC4)c(C)c3cc2c1C,?,-18%,12%,.,23µM*
C[C@@H]1CN([C@@H](C)CO)C(=O)CCCn2nncc2CO[C@@H]1CN(C)C(=O)Nc1cccc2ccccc12,-12%,.,.,.,-4%
Cn1c2ccccc2c(=O)c2cc(C#CC3=CCCCC3)ccc21,18µM*,.,.,-5%,7.3µM*
c1ccc(C(OC2CCCN(CCc3ccc4c(c3)OCO4)C2)c2ccccc2)cc1 (stereo not given),.,0%,-14%,15%,.
CC(=O)Nc1nc(COc2ccccc2)cs1,-19%,2%,-12%,2%,-10%
CCc1ccc(-c2cn3nc(-c4ccccc4)cnc3n2)cc1,-5%,-7%,-7%,.,-13%
CCc1ccccc1NC(=O)c1noc(C(C)C)c1[N+](=O)[O-],?,34%,-8%,-3%,15µM*

# Screens as filed in PubChem.
